# According to PMC7862700, “An all-to-all approach to the identification of sequence-specific readers for epigenetic DNA modifications on cytosine”:
# Columns and labels:
# Assay in all cases: DAPPL (digital affinity profiling via proximity ligation, sequencing); 10 mM Tris-HCl pH 7.5, 50 mM NaCl, 1 mM DTT, 4% glycerol, room temperature, 30 min; GST-TFs on glutathione beads, 16-mer random dsDNA library, 0.1% formaldehyde crosslink after washing; high values mean tight binding
# [1] = molecular target: T1, FEV (Homo sapiens, UniProt Q99581 1-238); conditions: protein: recombinant; tags: N-terminal GST; dsDNA, one strand shown
# T1 sequence: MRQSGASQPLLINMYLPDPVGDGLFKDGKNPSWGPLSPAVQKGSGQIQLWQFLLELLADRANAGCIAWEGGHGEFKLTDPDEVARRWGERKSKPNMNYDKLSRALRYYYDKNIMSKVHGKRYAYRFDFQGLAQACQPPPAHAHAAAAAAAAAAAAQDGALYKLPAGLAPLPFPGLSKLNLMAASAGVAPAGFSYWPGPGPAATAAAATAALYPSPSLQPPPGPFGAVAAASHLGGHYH
# Method in brief: (§1)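 Each value of binding signal is a hexamer's read frequency for a factor divided by the same hexamer's frequency in the tag-only sample. Barcoded, bead-captured GST fusions of human transcription factors made in yeast were pooled with that sample and incubated with 200 nmole of a random double-stranded 16-mer DNA library in Tris/NaCl/DTT/glycerol buffer at room temperature for 30 min. Washing, 0.1% formaldehyde crosslinking, proximity ligation, PCR and Illumina NextSeq500 sequencing followed.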
# [2] = molecular target: ETV5 (Homo sapiens, UniProt P41161 1-510); conditions: protein: recombinant; tags: N-terminal GST; dsDNA, one strand shown
# Method in brief: as §1
# [3] = molecular target: HSF1 (Homo sapiens, UniProt Q00613 1-529); conditions: protein: recombinant; tags: N-terminal GST; chain copies: 3; dsDNA, one strand shown
# Method in brief: as §1
# [4] = molecular target: T2, SPIC (Homo sapiens, UniProt Q8N5J4 1-248); conditions: protein: recombinant; tags: N-terminal GST; dsDNA, one strand shown
# T2 sequence: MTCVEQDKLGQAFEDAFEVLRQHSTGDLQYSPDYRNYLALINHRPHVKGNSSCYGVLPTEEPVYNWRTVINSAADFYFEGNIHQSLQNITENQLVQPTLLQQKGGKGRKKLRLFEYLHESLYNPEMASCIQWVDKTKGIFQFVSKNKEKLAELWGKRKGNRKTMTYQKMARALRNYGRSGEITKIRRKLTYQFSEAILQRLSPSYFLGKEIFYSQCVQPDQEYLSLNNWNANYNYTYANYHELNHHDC
# Method in brief: as §1
# [5] = molecular target: ELF4 (Homo sapiens, UniProt Q99607 1-663); conditions: protein: recombinant; tags: N-terminal GST; dsDNA, one strand shown
# Method in brief: as §1
# [6] = molecular target: T3, ELK4 (Homo sapiens, UniProt P28324-2 1-405); conditions: protein: recombinant; tags: N-terminal GST; dsDNA, one strand shown
# T3 sequence: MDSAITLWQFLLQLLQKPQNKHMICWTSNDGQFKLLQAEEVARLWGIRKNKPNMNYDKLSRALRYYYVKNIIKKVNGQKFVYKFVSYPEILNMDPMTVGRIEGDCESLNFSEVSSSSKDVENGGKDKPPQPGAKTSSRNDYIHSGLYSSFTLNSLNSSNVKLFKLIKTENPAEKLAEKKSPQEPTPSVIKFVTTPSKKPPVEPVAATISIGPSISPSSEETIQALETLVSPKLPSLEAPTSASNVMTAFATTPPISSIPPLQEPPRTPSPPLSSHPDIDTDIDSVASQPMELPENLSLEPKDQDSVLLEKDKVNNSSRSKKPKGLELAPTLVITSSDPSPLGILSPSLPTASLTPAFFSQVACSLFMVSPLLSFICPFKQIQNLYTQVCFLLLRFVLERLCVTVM
# Method in brief: as §1
# [7] = molecular target: T4, ETV2 (Homo sapiens, UniProt O00321 1-342); conditions: protein: recombinant; tags: N-terminal GST; dsDNA, one strand shown
# T4 sequence: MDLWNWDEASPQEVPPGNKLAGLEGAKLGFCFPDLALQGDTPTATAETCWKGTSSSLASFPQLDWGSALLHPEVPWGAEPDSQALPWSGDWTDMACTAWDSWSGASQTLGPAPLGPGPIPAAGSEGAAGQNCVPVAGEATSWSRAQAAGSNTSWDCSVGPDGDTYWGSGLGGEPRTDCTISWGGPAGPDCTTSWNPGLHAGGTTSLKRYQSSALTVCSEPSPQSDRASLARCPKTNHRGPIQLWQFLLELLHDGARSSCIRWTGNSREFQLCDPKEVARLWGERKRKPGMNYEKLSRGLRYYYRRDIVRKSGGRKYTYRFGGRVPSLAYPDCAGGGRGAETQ
# Method in brief: as §1
# [8] = molecular target: T5, ELF3 (Homo sapiens, UniProt P78545 1-371); conditions: protein: recombinant; tags: N-terminal GST; dsDNA, one strand shown
# T5 sequence: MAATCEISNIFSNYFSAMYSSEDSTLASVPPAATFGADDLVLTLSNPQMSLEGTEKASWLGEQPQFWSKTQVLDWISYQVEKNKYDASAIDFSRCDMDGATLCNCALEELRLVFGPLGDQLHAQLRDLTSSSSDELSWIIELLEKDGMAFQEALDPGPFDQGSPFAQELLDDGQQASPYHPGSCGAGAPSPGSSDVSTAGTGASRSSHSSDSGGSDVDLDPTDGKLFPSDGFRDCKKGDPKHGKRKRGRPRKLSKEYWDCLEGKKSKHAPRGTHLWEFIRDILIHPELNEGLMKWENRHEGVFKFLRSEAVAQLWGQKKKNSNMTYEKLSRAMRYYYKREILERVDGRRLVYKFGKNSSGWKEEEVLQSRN
# Method in brief: as §1
# [9] = molecular target: CRX (Homo sapiens, UniProt O43186 1-299); conditions: protein: recombinant; tags: N-terminal GST; dsDNA, one strand shown
# Method in brief: as §1
# [10] = molecular target: ETV1 (Homo sapiens, UniProt P50549 1-477); conditions: protein: recombinant; tags: N-terminal GST; dsDNA, one strand shown
# Method in brief: as §1
# ETV1, sequence (P50549 whole entry): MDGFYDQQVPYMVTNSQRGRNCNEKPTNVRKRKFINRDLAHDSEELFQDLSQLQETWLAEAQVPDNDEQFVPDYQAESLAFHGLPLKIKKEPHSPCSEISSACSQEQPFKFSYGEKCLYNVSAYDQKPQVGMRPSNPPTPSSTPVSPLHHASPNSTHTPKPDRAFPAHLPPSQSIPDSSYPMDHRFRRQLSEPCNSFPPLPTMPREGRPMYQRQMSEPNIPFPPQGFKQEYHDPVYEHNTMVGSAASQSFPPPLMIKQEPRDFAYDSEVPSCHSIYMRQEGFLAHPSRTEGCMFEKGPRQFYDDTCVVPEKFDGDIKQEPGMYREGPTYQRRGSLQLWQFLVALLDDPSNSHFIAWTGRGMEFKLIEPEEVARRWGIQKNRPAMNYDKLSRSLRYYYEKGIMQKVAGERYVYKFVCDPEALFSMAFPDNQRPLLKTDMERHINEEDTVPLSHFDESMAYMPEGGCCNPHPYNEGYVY
# ETV5, sequence (P41161 whole entry): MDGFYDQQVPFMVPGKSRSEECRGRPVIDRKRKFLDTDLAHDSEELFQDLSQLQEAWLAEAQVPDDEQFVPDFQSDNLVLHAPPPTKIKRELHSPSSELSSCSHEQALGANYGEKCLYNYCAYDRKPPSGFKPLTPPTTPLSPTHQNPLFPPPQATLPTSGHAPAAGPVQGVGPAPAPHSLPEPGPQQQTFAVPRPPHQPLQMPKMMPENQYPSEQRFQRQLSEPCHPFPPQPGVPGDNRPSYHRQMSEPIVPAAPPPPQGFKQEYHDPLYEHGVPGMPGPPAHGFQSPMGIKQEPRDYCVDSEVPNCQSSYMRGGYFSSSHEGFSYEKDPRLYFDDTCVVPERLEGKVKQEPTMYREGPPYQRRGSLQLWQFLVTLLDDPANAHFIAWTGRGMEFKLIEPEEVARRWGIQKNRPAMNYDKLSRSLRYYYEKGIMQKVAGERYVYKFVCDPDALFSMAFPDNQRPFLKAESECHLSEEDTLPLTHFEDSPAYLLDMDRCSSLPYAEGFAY
# CRX, sequence (O43186 whole entry): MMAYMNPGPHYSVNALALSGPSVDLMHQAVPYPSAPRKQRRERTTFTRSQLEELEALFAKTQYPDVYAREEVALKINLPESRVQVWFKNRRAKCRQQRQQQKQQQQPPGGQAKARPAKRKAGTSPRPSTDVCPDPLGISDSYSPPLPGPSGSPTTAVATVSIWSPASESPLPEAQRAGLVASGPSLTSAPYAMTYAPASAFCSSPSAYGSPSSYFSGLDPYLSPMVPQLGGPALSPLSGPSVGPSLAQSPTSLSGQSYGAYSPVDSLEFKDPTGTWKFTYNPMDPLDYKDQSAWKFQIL
# ELF4, sequence (Q99607 whole entry): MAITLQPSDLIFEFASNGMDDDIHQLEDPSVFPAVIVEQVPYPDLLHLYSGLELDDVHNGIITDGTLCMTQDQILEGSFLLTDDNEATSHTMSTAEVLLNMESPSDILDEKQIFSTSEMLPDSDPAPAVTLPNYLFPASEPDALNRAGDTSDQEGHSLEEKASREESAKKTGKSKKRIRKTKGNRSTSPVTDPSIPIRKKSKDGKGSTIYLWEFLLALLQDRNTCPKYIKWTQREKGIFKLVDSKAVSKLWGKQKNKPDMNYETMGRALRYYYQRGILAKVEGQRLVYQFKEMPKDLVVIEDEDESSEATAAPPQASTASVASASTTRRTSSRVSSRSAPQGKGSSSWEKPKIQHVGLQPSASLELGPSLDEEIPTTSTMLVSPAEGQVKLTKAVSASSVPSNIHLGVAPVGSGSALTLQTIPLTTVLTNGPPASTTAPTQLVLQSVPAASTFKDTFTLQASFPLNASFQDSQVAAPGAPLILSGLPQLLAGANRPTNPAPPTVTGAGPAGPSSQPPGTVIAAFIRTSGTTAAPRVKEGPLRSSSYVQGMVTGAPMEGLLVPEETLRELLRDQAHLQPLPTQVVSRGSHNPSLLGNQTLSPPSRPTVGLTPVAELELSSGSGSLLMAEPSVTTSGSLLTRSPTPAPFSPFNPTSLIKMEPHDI
# HSF1, sequence (Q00613 whole entry): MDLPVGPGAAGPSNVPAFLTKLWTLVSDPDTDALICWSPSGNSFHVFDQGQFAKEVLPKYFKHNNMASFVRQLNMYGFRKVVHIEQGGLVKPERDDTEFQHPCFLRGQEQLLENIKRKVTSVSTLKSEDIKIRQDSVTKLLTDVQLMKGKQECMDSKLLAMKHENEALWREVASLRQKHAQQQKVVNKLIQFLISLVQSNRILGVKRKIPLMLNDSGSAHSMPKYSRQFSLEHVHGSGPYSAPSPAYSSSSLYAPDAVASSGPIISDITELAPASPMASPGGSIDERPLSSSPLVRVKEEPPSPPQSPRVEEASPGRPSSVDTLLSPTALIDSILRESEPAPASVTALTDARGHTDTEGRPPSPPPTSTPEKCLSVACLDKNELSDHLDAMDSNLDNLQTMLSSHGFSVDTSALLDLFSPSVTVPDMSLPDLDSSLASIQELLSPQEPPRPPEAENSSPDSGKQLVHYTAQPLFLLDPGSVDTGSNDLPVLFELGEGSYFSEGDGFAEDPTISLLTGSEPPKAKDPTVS
sequence,measurement,setting,value
TCCTAG,binding signal,[1],"1.19 fold enrichment (6-mer frequency, TF over GST control)"
same,binding signal,[2],"1.33 fold enrichment (6-mer frequency, TF over GST control)"
same,binding signal,[3],"1.45 fold enrichment (6-mer frequency, TF over GST control)"
same,binding signal,[4],"1.2 fold enrichment (6-mer frequency, TF over GST control)"
same,binding signal,[5],"1.29 fold enrichment (6-mer frequency, TF over GST control)"
same,binding signal,[6],"1.24 fold enrichment (6-mer frequency, TF over GST control)"
same,binding signal,[7],"1.23 fold enrichment (6-mer frequency, TF over GST control)"
same,binding signal,[8],"1.2 fold enrichment (6-mer frequency, TF over GST control)"
same,binding signal,[9],"1.29 fold enrichment (6-mer frequency, TF over GST control)"
same,binding signal,[10],"1.41 fold enrichment (6-mer frequency, TF over GST control)"
